Experiment [1] in a line: TOX21_p53_BLA_p3_viability: Viability Assessment in the Tox21 HCT-116 p53 Agonism Beta-lactamase Assay, Phase 3 (AID 2283593).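 Further: cells exposed to compound for 16 h before reading.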 In a few lines: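 HCT116 cells, 4000/well, dosed 5 h after plating by pin transfer (217-fold dilution from DMSO stock) and incubated 16 h at 37C, 5% CO2. Viability read as ATP luminescence with CellTiter-Glo after 30 min at room temperature.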
The target of experiment [2] is Cellular tumor antigen p53 (Homo sapiens) (UniProt P04637). Briefly: TOX21_p53_BLA_p3_ratio: Tox21 HCT-116 p53 Agonism Beta-lactamase Assay, Ratio, Phase 3 (AID 2283596). Put shortly: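 HCT116 p53-bla cells (4000/well) given compound in DMSO (217-fold dilution) after 5 h, incubated 16 h at 37C. CCF4-AM substrate 2 h at room temperature; 460/530 nm emission ratio, gain fitted against DMSO.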

A short description of experiment [3]: TOX21_p53_BLA_p4_viability: Viability Assessment in the Tox21 HCT-116 p53 Agonism Beta-lactamase Assay, Phase 4 (AID 2283597).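 Further: hits lower the luminescence signal meaning cytotoxicity.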 Put shortly:
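HCT-116 p53-bla cells, 4000/well, dosed after 5 h attachment and incubated 16 h at 37 °C, 5% CO2. Viability from CellTiter-Glo ATP luminescence after 30 min at room temperature, taken after the beta-lactamase read; loss of signal indicates cytotoxicity.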

Experiment [4] deals with Cellular tumor antigen p53 (Homo sapiens) (UniProt P04637). In words: TOX21_p53_BLA_p5_ratio: Tox21 HCT-116 p53 Agonism Beta-lactamase Assay, Ratio, Phase 5 (AID 2283599). Put shortly:
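HCT-116 p53-bla cells (4000/well) plated 5 h, dosed with compound (217-fold DMSO dilution) for 16 h at 37 C; CCF4-AM substrate 2 h at room temperature. Activity is the 460/530 nm emission ratio (405 nm excitation), fitted in gain-of-signal direction versus DMSO.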

A short description of experiment [5]: TOX21_p53_BLA_p5_viability: Viability Assessment in the Tox21 HCT-116 p53 Agonism Beta-lactamase Assay, Phase 5 (AID 2283600). In a few lines: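 HCT-116 p53 beta-lactamase reporter cells, 4000/well, were exposed to compound (pin transfer, 217-fold dilution) for 16 hours at 37C. Cellular ATP was read by CellTiter-Glo luminescence after 30 min at room temperature.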

The target in experiment [6] is Cellular tumor antigen p53 (Homo sapiens) (UniProt P04637). In words: TOX21_p53_BLA_p4_ratio: Tox21 HCT-116 p53 Agonism Beta-lactamase Assay, Ratio, Phase 4 (AID 2283601). In a few lines:
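HCT-116 p53 beta-lactamase reporter cells (4000/well) preincubated 5 h, then compound (217-fold dilution of DMSO stock) for 16 h at 37C. CCF4-AM substrate added 2 h at room temperature; 460/530 nm emission ratio fitted upward versus DMSO.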

Experiment [7] is described as follows: Tanguay_ZF_120hpf_MORT_legacy: (Legacy) Oregon State University Tanguay Lab 120 Hour Post-fertilization zebrafish Assay for Mortality (AID 2283633).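 On AC50: fitted as increase in binary mortality versus DMSO negative control.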 Put shortly: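 Dechorionated Tropical 5D wild-type zebrafish embryos, one per well from 6 hpf, static exposure in 0.64% DMSO at 28C until 120 hpf. Mortality scored as binary by brightfield microscopy at 24 and 120 hpf.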

Experiment [8] can be described thus: Tanguay_ZF_120hpf_YSE_legacy: (Legacy) Oregon State University Tanguay Lab 120 Hour Post-fertilization zebrafish Assay for Yolk Sac Edema (AID 2283634).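 On AC50: actives raise the incidence of yolk sac edema above the DMSO baseline.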 In a few lines: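 Dechorionated Tropical 5D wild-type zebrafish embryos were exposed statically, one per well, from 6 to 120 hpf at 28C in 0.64% DMSO. Yolk sac edema was scored present/absent by brightfield at 120 hpf, and dead embryos were excluded.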

Experiment [9] in a line: Tanguay_ZF_120hpf_AXIS_legacy: (Legacy) Oregon State University Tanguay Lab 120 Hour Post-fertilization zebrafish Assay for Body Axis Malformation (AID 2283635).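 On AC50: potency for an increased fraction of larvae scored with body axis malformation.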 Put shortly: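 Dechorionated wild-type Tropical 5D zebrafish embryos, one per well, statically exposed from 6 hpf to 120 hpf at 28C in 0.64% DMSO final. Body axis malformation scored present/absent by brightfield microscopy at 120 hpf; dead embryos excluded.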

Experiment [10] can be described thus: Tanguay_ZF_120hpf_EYE_legacy: (Legacy) Oregon State University Tanguay Lab 120 Hour Post-fertilization zebrafish Assay for Eye Malformation (AID 2283636).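 Further: binary presence or absence of eye malformation scored by brightfield in 120 hpf larvae.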 In a few lines:
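Dechorionated Tropical 5D zebrafish embryos, one per well from 6 hpf, static exposure to 120 hpf at 28C, 0.64% DMSO. Eye malformation scored present/absent by brightfield; dead embryos not scored.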

Several values for one entry are separate records, joined by “and”; a condition that tells them apart may be missing. Equal entries are not always repeated. Records with an inconclusive call do not appear. Some structures have more than one record in an assay (separate samples or runs), and their calls can disagree. Activity calls are given as the source filed them. How the source made its calls: active means hit-call score of the fitted dose curve at least 0.9, where 1 is the maximum; inconclusive means response in the unintended direction; inactive means score below 0.9.

Sequence of Cellular tumor antigen p53 (Homo sapiens) (P04637 whole entry, looked up): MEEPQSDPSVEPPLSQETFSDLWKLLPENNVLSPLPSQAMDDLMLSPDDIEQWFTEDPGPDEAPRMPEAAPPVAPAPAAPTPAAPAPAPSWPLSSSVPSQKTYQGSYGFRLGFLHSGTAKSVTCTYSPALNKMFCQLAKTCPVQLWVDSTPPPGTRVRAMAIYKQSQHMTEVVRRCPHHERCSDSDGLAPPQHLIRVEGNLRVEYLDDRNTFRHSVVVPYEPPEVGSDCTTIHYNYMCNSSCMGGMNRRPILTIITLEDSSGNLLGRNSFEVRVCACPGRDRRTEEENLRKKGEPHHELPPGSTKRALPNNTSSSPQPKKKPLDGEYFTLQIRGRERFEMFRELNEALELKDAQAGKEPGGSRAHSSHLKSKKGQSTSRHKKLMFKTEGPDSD

As for `Cc1oc(-c2ccccc2)nc1CCOc1ccc(C[C@H](Nc2ccccc2C(=O)c2ccccc2)C(=O)O)cc1`, the half-maximal activity concentration (AC50) (usually the concentration giving half of the maximal activity seen) in experiment [1] was 10.7 µM (active); in experiment [2], 39.9 µM (active); in experiment [3] it was 6.19 µM (active); in experiment [4], 56 µM (active); in experiment [5] it was 15.5 µM (active); in experiment [6], 41.6 µM (active). For the same compound, in experiment [7], the AC50 is 12.9 µM (active). Also, the result in experiment [8], in experiment [9] and in [10] was inactive.
Regarding `CC(=O)NC1(c2cccc(F)c2)CCN(CC[C@@]2(c3ccc(Cl)c(Cl)c3)CN(c3ccccc3)C(=O)CO2)CC1`, the half-maximal activity concentration (AC50) is 66.9 µM (active) in experiment [1]; 71.6 µM (active) in experiment [2]; 46.2 µM (active) in [3]; 70.3 µM (active) in [4]; 60.3 µM (active) in [5]; 65 µM (active) in experiment [6]. Further, the outcome in experiment [7], in [8] and in [10] was inactive.
On to `Oc1cc2ccccc2c2ccccc12`, for which the concentration at half-maximal activity (AC50) was 14.5 µM (active) in experiment [1]; 13.6 µM (active) in experiment [2]; 12.2 µM (active) in experiment [3]; 11.6 µM (active) in [4]; 13.3 µM (active) in experiment [5]; 20.4 µM (active) in experiment [6]. The AC50 was 14 µM (active) in [7], 38.3 µM (active) in experiment [8], 10.4 µM (active) in [9] and 40 µM (active) in experiment [10].
On to `CC(C)(C)c1cccc(C(C)(C)C)c1O`, for which the compound was classed as inactive in [1], in experiment [2], in experiment [3], in experiment [4], in experiment [5] and in experiment [6]. The call in [7], in [8] and in [10] was inactive.
For the compound `CC(C)(C)c1ccc(O)c(C(C)(C)C)c1`, the AC50 is 63.6 µM (active) and 86.7 µM (active) in experiment [1]; 77.4 µM (active) and 79.4 µM (active) in experiment [2]; 42.7 µM (active) in [3]; 57.1 µM (active) and 60.2 µM (active) in experiment [4]; 42.7 µM (active) in experiment [5]; 72.4 µM (active) in [6]. Moreover, the result in experiment [3], in experiment [5], in experiment [6], in experiment [7], in experiment [8] and in experiment [9] was inactive. Further, the outcome in [10] was inactive.
Take `O=[N+]([O-])c1ccc(O)cc1`: the result in experiment [1], in [2], in experiment [3], in experiment [4], in experiment [5] and in experiment [6] was inactive. Also, the call in experiment [7], in experiment [8], in experiment [9] and in experiment [10] was inactive.
In the case of `NC(=O)N1C(=O)C(C(=O)c2cc(Cl)cs2)c2cc(F)c(Cl)cc21` (stereo unspecified), the compound was called inactive in experiment [1], in [3], in experiment [5], in experiment [8], in experiment [9] and in experiment [10]. Further, the AC50 in experiment [2] was 2.59 µM (active); in experiment [4], 7.17 µM (active); in experiment [6], 14 µM (active); in [7], 1.44 µM (active).
As for `CCCOc1sc(C(=O)N2CCC(c3cc(CN)ccc3F)CC2)c(C)c1Br`, the AC50 in experiment [1] was 80 µM (active); in [2], 80.4 µM (active); in [3], 31.7 µM (active); in [4] it was 80.7 µM (active); in [5], 80.1 µM (active); in experiment [6], 72.2 µM (active). Besides, the compound was classed as inactive in experiment [7], in experiment [8], in experiment [9] and in experiment [10].
As for `CC[C@H](c1ccc(O)cc1)[C@@H](CC)c1ccc(O)cc1`, the compound was classed as inactive in experiment [1], in experiment [2], in experiment [3], in [4], in [5] and in [6]. For the same compound, the compound was called inactive in experiment [7], in experiment [8], in [9] and in [10]. For the same compound, the AC50 in [2] was 14.4 µM (active); in experiment [3], 57.8 µM (active); in experiment [4] it was 67.1 µM (active); in experiment [5] it was 75.7 µM (active); in [6], 60.1 µM (active).
As for `ClC1=C(Cl)C(Cl)(Cl)C(Cl)=C1Cl`, the AC50 in [1] was 5.7 µM (active) and 3.42 µM (active); in [2], 19.2 µM (active) and 2.22 µM (active). For the same compound, the compound was called inactive in experiment [3], in [4], in experiment [5], in [6], in experiment [8] and in experiment [9]. Further, the compound was classed as inactive in experiment [10].
For the compound `O=c1c(-c2ccc(O)cc2)coc2cc(O)ccc12`, the compound was classed as inactive in [1], in [2], in experiment [3], in [4], in experiment [5] and in [6]. Further, the outcome in experiment [7], in experiment [8], in experiment [9] and in experiment [10] was inactive.
Regarding `CN1CCN(c2ccccc2/C=C2\SCCN(c3ccc(Cl)c(Cl)c3)C2=O)CC1`, the AC50 is 77.6 µM (active) in [1], 86 µM (active) in experiment [4] and 83.7 µM (active) in experiment [5]. In addition, the result in [2], in [3], in [6], in experiment [7], in experiment [8] and in experiment [9] was inactive. Further, the result in experiment [10] was inactive.
With `CC1=C(/C=C/C(C)=C/C=C/C(C)=C/C(=O)O)C(C)(C)CCC1`, the AC50 in experiment [1] is 47.8 µM (active); in [2], 85.7 µM (active); in experiment [4] it was 86.9 µM (active); in experiment [7], 1.54 µM (active); in experiment [8], 0.214 µM (active); in experiment [10] it was 0.0999 µM (active). Moreover, the compound was classed as inactive in experiment [1], in experiment [2], in experiment [4], in experiment [5] and in [6].

(Values after PubChem BioAssay (EPA / NIEHS).)
